For test [1], the target named is T1, Aspartate--tRNA(Asp/Asn) ligase (Mycobacterium tuberculosis (strain ATCC 25618 / H37Rv)) (UniProt P9WFW3). Also: in the data most compounds retested in dose-response had high values.
T1 sequence (whole entry): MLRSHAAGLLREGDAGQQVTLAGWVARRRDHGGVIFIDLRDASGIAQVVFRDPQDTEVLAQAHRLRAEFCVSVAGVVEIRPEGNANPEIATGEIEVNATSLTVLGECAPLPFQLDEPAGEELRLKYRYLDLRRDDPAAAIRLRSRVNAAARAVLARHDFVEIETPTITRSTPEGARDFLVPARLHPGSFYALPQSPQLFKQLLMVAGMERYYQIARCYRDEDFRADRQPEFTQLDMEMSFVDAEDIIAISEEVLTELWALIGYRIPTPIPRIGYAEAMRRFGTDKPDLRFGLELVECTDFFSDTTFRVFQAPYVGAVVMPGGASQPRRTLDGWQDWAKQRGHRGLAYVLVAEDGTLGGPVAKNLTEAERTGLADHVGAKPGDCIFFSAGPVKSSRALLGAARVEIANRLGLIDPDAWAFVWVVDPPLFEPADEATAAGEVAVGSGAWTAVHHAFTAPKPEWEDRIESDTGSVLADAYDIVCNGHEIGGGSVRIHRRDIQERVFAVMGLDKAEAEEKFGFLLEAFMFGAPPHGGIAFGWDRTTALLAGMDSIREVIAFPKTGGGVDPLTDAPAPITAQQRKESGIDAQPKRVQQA
Briefly: Assay for Asp RNA synthetase-1 from Mycobacterium tuberculosis. In kind it is functional. Also noted: scale not given: direction of the effect not stated beside the values. To be noted: 30 µM.

Test [2] has as its target Shiga toxin 2 (Escherichia coli O157:H7) (UniProt P09385+P09386). In words: E. coli 0.157:H7 Shiga Toxin SOP - stx2 screening assay. In kind it is functional. Also noted: scale not given: direction of the effect not stated beside the values. To be noted: 30 µM.

Turning to `CC(c1ccc(Cl)cc1)N1CCN(CCNS(C)(=O)=O)CC1` (stereo not given), the figures for the Percent Effect in test [1] and in test [2] were 1.42% and -11.7%, respectively.

For `CCOCC1CN(S(=O)(=O)N(C)C)Cc2cnn(C)c21` (stereo not given), the figures for the Percent Effect in test [1] and in test [2] were -3.4% and 6.68%, respectively.

Turning to `COCCN1CC[C@@H]2OC[C@H](C(=O)NCc3cccs3)C[C@@H]2C1`, the Percent Effect in test [1] was 2.37%; in test [2] it was -14.7%.

Take `Cc1cc(C)cc(C2(C(=O)N3CCCC(n4cncn4)C3)CC2)c1` (stereo not given): the Percent Effect in test [1] was found to be 0.962%; in test [2], 26.6%.

On to `O=S1(=O)c2ccccc2C2(CCN(Cc3ccccc3)C2)N1CC1CC1` (stereo not given), for which the Percent Effect in test [1] is -4.07%; in test [2] it was 12.3%.

For the molecule `CC(=O)NCCc1ccc(S(=O)(=O)N(CC(C)C)C(C)C)s1`, the Percent Effect is 7.1% in test [1] and -42.2% in test [2].

With `Cc1cc(CN(C)C(=O)C2CCCN(C(=O)c3cccs3)C2)no1` (stereo not given), the Percent Effect in test [1] is 5.71%; in test [2], -56.4%.

`CCc1nc(C2CCCN2Cc2nc3ccccc3o2)no1` (stereo not given): the values for the Percent Effect in test [1] and in test [2] were -0.404% and 9.5%, respectively.

Consider `CCc1cc(NC2CCN(S(C)(=O)=O)CC2)n2nc(C)c(C)c2n1`, for which the Percent Effect was 1.78% in test [1] and -16% in test [2].

As to `CC[C@@H]1N(CC2CC2)CCC[C@]12CCC(=O)N2CCOC`, the Percent Effect in test [1] was -4.31%; in test [2], -1.83%.

On to `COc1c(CNC2CCN(c3ncccn3)CC2)c(C(C)C)nn1C`, for which the figures for the Percent Effect in test [1] and in test [2] were -2.81% and 30.1%, respectively.

Take `COCCN(C)C[C@@H]1CN(C(=O)c2ccoc2)C[C@@H]1CO`: the Percent Effect was -4.07% in test [1] and 15.1% in test [2].

For `CC(C)(NCC(=O)NCCC#N)c1ccc2c(c1)OCCO2`, the Percent Effect in test [1] was determined as 11.1%; in test [2], 14.2%.

As to `O=C(CS(=O)(=O)CC1CCCCC1)NC1CCCCNC1=O` (stereo not given), the Percent Effect in test [1] is -4.37%; in test [2] it was -23%.

`Cc1cnn(CC2CCCN2C(=O)c2cc3c(F)cccc3[nH]2)c1` (stereo not given): the figures for the Percent Effect in test [1] and in test [2] were 4.86% and -37.3%, respectively.

On to `Cc1cnn(CC2CCCCN2C(=O)Cc2csc(C)n2)c1` (stereo not given), for which the values for the Percent Effect in test [1] and in test [2] were -2.23% and 1.16%, respectively.

For the molecule `O=C1COC2(CCN(Cc3cccs3)CC2)CN1c1ccccc1`, the Percent Effect was -2.62% in test [1] and -22% in test [2].

`Cc1nc(CN(C)C2CCN(Cc3sc(C)nc3C)C2)no1` (stereo not given): the Percent Effect in test [1] was 0.197%; in test [2] it was -0.768%.

Take `O=C(c1ccn[nH]1)N1CCCC(n2cncn2)C1` (stereo not given): the Percent Effect is -5.6% in test [1] and -25% in test [2].

Turning to `CC1CN=C(N2CCN(C(=O)Nc3nc(-c4ccccc4)ns3)CC2)S1` (stereo not given), the Percent Effect in test [1] is 3.62%; in test [2] it was -38.1%.

Consider `CCCc1nc(C(=O)N2CCCn3nc(CCC(=O)O)cc3C2)cs1`, for which the Percent Effect in test [1] is -2.6%; in test [2], 15.5%.

`Cc1nc(CN2CCCn3c(nc(Cn4ccnc4)cc3=O)C2)cs1`: the Percent Effect was 0.435% in test [1] and -3.23% in test [2].

`O=C(Cn1cc(I)cn1)N1CCc2ccccc2C1`: the Percent Effect in test [1] is 2.67%; in test [2], -31%.

Consider `NC(=O)c1ccc(N2CCCCC2)c(NC(=O)c2cc(Br)ccc2F)c1`, for which the Percent Effect was 11% in test [1] and -50.5% in test [2].

For `Cc1nn(C)c(Cl)c1C(=O)NCC(c1ccsc1)N(C)C` (stereo not given), the Percent Effect in test [1] is -6.11%; in test [2], -7.76%.

As for `CCOCCN1CCN(Cc2nnc(C3CC3)o2)CC1CC` (stereo not given), the Percent Effect is 1.06% in test [1] and -12.2% in test [2].

Consider `O=S(=O)(C1CC1)N1CCC2(CC1)CC(Oc1cccnc1)CO2` (stereo not given), for which the Percent Effect in test [1] is 6.21%; in test [2] it was -0.225%.

Regarding `CC(C)c1ccc(C(C)NC(=O)N2CCC(n3cncn3)CC2)cc1` (stereo not given), the Percent Effect was -0.885% in test [1] and 3.93% in test [2].

Consider `O=C(c1ccncc1F)N1CCN(CC2CC2)c2ncccc2C1`, for which the Percent Effect in test [1] is 2.79%; in test [2] it was -37.6%.

For `Cc1nc(CN(C)C2CCN(Cc3ccno3)C2)no1` (stereo not given), the Percent Effect was -4.76% in test [1] and -31.6% in test [2].

Regarding `COc1ccc(C)cc1NC(=O)Nc1cnc(N2CCN(C)CC2)nc1`, the Percent Effect was 0.539% in test [1] and -18.8% in test [2].

`CN1CC(c2ccccc2)CC12CCN(C(=O)c1cncc(Cl)c1)CC2` (stereo not given): the Percent Effect in test [1] amounted to 0.408%; in test [2] it was 12.5%.

With `Cc1nn(C)c(N(C)C)c1CNCc1ccccc1CN(C)C`, the Percent Effect in test [1] was -4.76%; in test [2], -24.6%.

For the molecule `Cc1cn(-c2ccccc2)nc1NS(=O)(=O)c1cccc(C(=O)O)c1`, the Percent Effect in test [1] was 2.62%; in test [2] it was -5.83%.

Take `Cc1cnn(CCNCC(O)COc2ccc(C#N)cc2)c1` (stereo not given): the Percent Effect in test [1] was 1.2%; in test [2] it was -30.5%.

Regarding `Cc1ccc2nc(C3CCN(CCO)CC3)nn2c1`, the Percent Effect in test [1] is 2.18%; in test [2], -3.64%.

With `Cc1nn(-c2ccccc2)cc1C(=O)N1CCCN2CCCC2C1` (stereo not given), the Percent Effect in test [1] was -6.57%; in test [2], -22%.

With `Cn1cc(CN2CCOCC3(C2)CN(c2ccccc2)C(=O)CO3)cn1` (stereo not given), the Percent Effect in test [1] was 5.42%; in test [2], 4.18%.

Turning to `CCc1cnc(N2CC3(CCN(C(=O)c4ccoc4)C3)C2)nc1`, the results for the Percent Effect in test [1] and in test [2] were -4.49% and -30.6%, respectively.

With `CC(C)c1ncc2c(n1)CN(Cc1nc(Cc3ccccc3)no1)CC2`, the figures for the Percent Effect in test [1] and in test [2] were -4.05% and -0.282%, respectively.

As for `Cc1nccn1-c1cc(CNC(=O)C(C)(C)C)ccn1`, the Percent Effect is 10.6% in test [1] and -3.04% in test [2].

Take `CCc1nc(CN2CCCC(N(C)Cc3cnn(C)c3)C2)no1` (stereo not given): the Percent Effect in test [1] was 0.747%; in test [2] it was -30.2%.

As to `Cc1cnn(CC2CCCN2C(=O)c2cn(-c3ccccc3)nc2C)c1` (stereo not given), the Percent Effect in test [1] came out at 4.47%; in test [2] it was 14.6%.

Take `COc1ccc(C2CC(=O)Oc3cc(C)[nH]c(=O)c32)cc1` (stereo not given): the Percent Effect in test [1] is 0.232%; in test [2] it was -8.78%.

On to `Cc1noc(C(C)C)c1C(=O)NCCCOC(C)C`, for which the Percent Effect in test [1] was 2.01%; in test [2] it was -6.05%.

For `Cc1nc(CN2C[C@@H]3CN(C(=O)C4CC4)C[C@@H]3C2=O)cs1`, the Percent Effect in test [1] is -6.04%; in test [2] it was -17.6%.

Regarding `CN(C)C(=O)N[C@@H]1CN(Cc2ccc3c(c2)OCO3)[C@@H]2CCCO[C@@H]21`, the Percent Effect in test [1] was -0.291%; in test [2], -7.65%.

Turning to `CCn1cnnc1C1CCN(C(=O)c2cccc3c2ccn3C)CC1`, the Percent Effect is -3.52% in test [1] and -25.8% in test [2].

As to `O=C(C1=CCCC1)N1C[C@@H]2COC[C@]2(COc2cccnc2)C1`, the Percent Effect is -3.68% in test [1] and 1.76% in test [2].

Take `CC(NC(=O)N1CCN(CCc2ccccc2)CC1)c1nncn1C` (stereo not given): the Percent Effect in test [1] was -7.6%; in test [2] it was -13.8%.
